Experimental findings from PubChem BioAssay are described below.

For some assays here: Potency and affinity values are given separately. Numbered stars: 1 amine (or outer) side, 2 acyl side, 3 side chain; on linkers, the order of the positions; unused ones are H or OH. Bridge positions count the residues as written; N and C are the ends. Square brackets hold non-standard residues; d marks the D form. Peptide text beside a SMILES is read from it. * marks the point of attachment. ξ: configuration not given here. ΔAla(Z-3-ureido) = NC(=O)N/C=C(\N)C(=O)O; X2 = NC1=NCCC(C(N[*:1])C(=O)[*:2])N1; ξβ3hOrn = NCCCC(N)CC(=O)*; Dap = NC[CH](N)C(=O)O

Assay [1] can be described thus: polyglutamine-triggered caspase-3 activation inhibitors, cell-based (AID 1583). The settings on record: polyglutamine-induced caspase-3 activation, cell assay; stronger effect = higher value;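 tested at 10 µM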.
Assay [2] can be described thus: suppressors of polyQ aggregation in yeast, 75Q-TubU reporter (AID 1593). The settings on record: Yeast 75Q polyglutamine aggregation reporter.
The nature of assay [3]: rescue of polyQ-huntingtin neuronal dysfunction in worms, whole organism, C. elegans mechanosensory neurons, N-terminal huntingtin (AID 1599). The settings on record: touch response, stronger effect = higher value.
Assay [4] in a line: inhibitors of mitochondrial cytochrome c release, biochemical, purified mitochondria (AID 1603).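 Note: mouse liver mitochondria challenged with calcium chloride; signal normalized to the plate average as 100%.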 The settings on record: stronger effect = lower value.
A short description of assay [5]: inhibitors of polyQ protein aggregation (AID 1604). As to conditions: polyglutamine-induced protein aggregation inhibition assay; stronger effect = higher value; tested at 2.5 µM.

For `NCC1OC(OC2C(N)CC(N)C(OC3OC(CO)C(O)C(N)C3O)C2O)C(N)C(O)C1O` (stereo not given), the inhibition – broadly, the relative decrease from the control value, in per cent – in assay [1] is 27.6%. The same compound yielded a score in assay [2] of 0.94. Also, the rescue above control in assay [3] was -18. The cytochrome c release ratio in assay [4] is 4.45. The inhibition of aggregation in assay [5] was found to be 8.33%.
In the case of `CC1(C)O[C@@H]2C[C@H]3C4C[C@H](F)C5=CC(=O)C=CC5(C)[C@@]4(F)[C@@H](O)C[C@]3(C)[C@]2(C(=O)CO)O1` (stereo not given in full), the inhibition in assay [1] is -27.2%. For the same compound, the score in assay [2] came to 1.29. Also, the rescue above control in assay [3] is -9.42. Moreover, the cytochrome c release ratio in assay [4] amounted to 0.94. For the same compound, the inhibition of aggregation in assay [5] was found to be 61.1%.
For the compound `CC12CCC(CC1=O)C2(C)C` (stereo not given), in assay [1], the inhibition was 15.1%. Further, the score in assay [2] was determined as 1.08. This compound also had a rescue above control in assay [3] of 1.05. Further, in assay [4], the cytochrome c release ratio came out at 1.24. The inhibition of aggregation in assay [5] worked out at 43.2%.
The like results for `COc1ccc(CCC(=O)c2c(O)cc(O[C@@H]3O[C@H](CO)C(O)[C@H](O)C3O[C@@H]3O[C@@H](C)[C@H](O)[C@@H](O)[C@H]3O)cc2O)cc1O` (stereo not given in full) were, in that order, 18.6%, 1.15, -2.46, 1.1 and 77.8%.
With `NCCCC(N)CC(=O)NCC1NC(=O)C(CO)NC(=O)C(N)CNC(=O)C(C2CCN=C(N)N2)NC(=O)/C(=C/NC(N)=O)NC1=O` (stereo not drawn) (H-[Dap]S[Dap](ξβ3hOrn)[ΔAla(Z-3-ureido)][X2]; lactam 1-C; configuration not given here), in assay [1], the inhibition was found to be 21.4%. In assay [2], this compound showed a score of 1.54. The rescue above control in assay [3] came to 3.33. Further, in assay [4], the cytochrome c release ratio came to 2.07. In assay [5], the inhibition of aggregation was -24.2%.
As for `C1CCN2C[C@@H]3CC(CN4CCCC[C@@H]34)[C@H]2C1`, in assay [1], the inhibition came to 16.2%. In assay [2], the score turned out to be 1.32. The rescue above control in assay [3] was -2.17. The cytochrome c release ratio in assay [4] worked out at 1.45. The inhibition of aggregation in assay [5] turned out to be 72.7%.
Consider `COC1=C2C[C@@H](C)C[C@H](OC)[C@H](O)[C@@H](C)/C=C(\C)[C@@H](OC(N)=O)[C@H](OC)/C=C\C=C(/C)C(=O)NC(=CC1=O)C2=O`, for which the inhibition in assay [1] was -5.02%. This compound had a score in assay [2] of 2.11. The same compound had a rescue above control in assay [3] of 0. The cytochrome c release ratio in assay [4] was 1.13. For the same compound, in assay [5], the inhibition of aggregation was -23.4%.
The like results for `C[C@@H]1OC(Oc2c(-c3ccc(O)c(O)c3)oc3cc(O)cc(O)c3c2=O)[C@H](O)[C@H](O)[C@H]1O` (stereo not given in full) were, in that order, -5.21%, 1.19, 16.2, 0.64 and 72.2%.
Take `CC(=O)Oc1ccc2c(c1)CCC1C2CCC2(C)C(=O)CCC12` (stereo not given): the inhibition in assay [1] worked out at 10.5%. In addition, the score in assay [2] was -0.03. Also, in assay [3], the rescue above control was -10.4. Besides, the cytochrome c release ratio in assay [4] was found to be 0.81. Besides, the inhibition of aggregation in assay [5] was found to be 85.9%.
For `NC[C@@H]1O[C@H](O[C@@H]2[C@@H](CO)OC(O[C@@H]3[C@@H](O)[C@H](N)C[C@H](N)[C@H]3OC3O[C@H](CO)[C@@H](O)[C@H](O)[C@H]3N)[C@@H]2O)[C@H](N)[C@@H](O)[C@@H]1O` (stereo not given in full), the inhibition in assay [1] is -9.63%. Also, the score in assay [2] came to 1.53. The rescue above control in assay [3] worked out at 1.69. The cytochrome c release ratio in assay [4] turned out to be 1.36. The inhibition of aggregation in assay [5] was determined as 42.9%.
The like results for `CCC(=O)O[C@@H](O[P@](=O)(CCCCc1ccccc1)CC(=O)N1C[C@H](C2CCCCC2)C[C@H]1C(=O)O)C(C)C` were, in that order, 5.65%, 0.97, 2.83, 0.8 and 47.1%.
The like results for `CC1(C)O[C@@H]2CC3C4CCC5=CC(=O)CCC5(C)C4(F)C(O)CC3(C)[C@]2(C(=O)CCl)O1` (stereo not given in full) were, in that order, -34.5%, 1.26, -3.98, 1.36 and 79.5%.
Taken in the same sequence, the figures for `CC(=O)N[C@@H](Cc1c[nH]c2ccccc12)C(=O)O` were 20.8%, 1.18, 0.41, 0.48 and 74.4%.
With `COc1ccc2c(c1OC)C(=O)O[C@H]2[C@@H]1c2ccccc2CCN1C`, in assay [1], the inhibition was 69.2%. In addition, the score in assay [2] turned out to be 1.08. Moreover, in assay [3], the rescue above control is -8.02. Besides, the cytochrome c release ratio in assay [4] turned out to be 0.71. Moreover, the inhibition of aggregation in assay [5] was found to be 72.2%.
For the compound `CC(C)[C@@H](C)/C=C/[C@@H](C)C1CC[C@H]2/C(=C/C=C3\C[C@@H](O)CC[C@@H]3C)CCC[C@]12C` (stereo not given in full), in assay [1], the inhibition is 63.6%. The compound also displayed a score in assay [2] of 0.42. The same compound returned a rescue above control in assay [3] of 5.3. Besides, the cytochrome c release ratio in assay [4] came to 0.91. For the same compound, the inhibition of aggregation in assay [5] came to 83.3%.
Take `C[C@]12CCC3c4ccc(OC(=O)CCC(=O)O)cc4CCC3C1CCC2=O` (stereo not given in full): the inhibition in assay [1] is 21.8%. In addition, in assay [2], the score amounted to 1.66. This compound came in with a rescue above control in assay [3] of 8.92. The cytochrome c release ratio in assay [4] was 0.83. For the same compound, in assay [5], the inhibition of aggregation was 33.3%.
Taken in the same sequence, the figures for `NCCNC(=O)c1ccc(Cl)cc1` were -45.7%, 1.23, -2.85, 1.14 and 66.7%.
For `O=C(Cc1cccs1)NC1C(=O)N2C(C(=O)[O-])=C(C[n+]3ccccc3)CSC12` (stereo not given), in assay [1], the inhibition is 35.1%. In addition, the score in assay [2] was found to be 1.38. Besides, the rescue above control in assay [3] was -1.43. Also, the cytochrome c release ratio in assay [4] was 1.22. For the same compound, in assay [5], the inhibition of aggregation was 59%.
With `Nc1ncnc2c1ncn2C1OC(CO)[C@H](O)C1O` (stereo not given in full), the inhibition in assay [1] was -97.3%. In addition, the score in assay [2] turned out to be 1.18. The rescue above control in assay [3] is -9.49. In addition, in assay [4], the cytochrome c release ratio was determined as 1.64. Moreover, the inhibition of aggregation in assay [5] worked out at 80.6%.
